Measured values reported in PubChem BioAssay (NCATS).
Inconclusive results are not listed. A call without a number means that no potency is given here. Activity calls are given as the source filed them. Calls come from the whole dose curve; as a rule, active = well fitted cell-killing curve with a large enough effect; inconclusive = small, poorly fitted or top-dose-only effect, or effect the other way; inactive = no such curve, though single readings can be large or run the other way.

Experiment: qHTS assay to identify small molecule inhibitors of chordoma cells - UCH-1 (AID 1259355); note: nearly all actives have a fitted effect of over 55% in size
Conditions: UCH-1 chordoma viability, CellTiter-Glo, 48 h, combination, with auranofin plus four topoisomerase inhibitors; series mostly up to 46.1 µM
In short: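 800 cells/well, overnight attach; compounds pinned at 15 concs, then auranofin/camptothecin/doxorubicin/rubitecan/topotecan combo added; 48hr 37 C, 5% CO2; CellTiter-Glo, 30min RT, luminescence.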
Potency is the fitted concentration of half-maximal effect.

Question: For CC(C)(C)NCC(O)CSc1nc(-c2ccc(C(N)=O)s2)cs1 (configuration not stated), which Potency is on record?
Answer: inactive

Question: For COc1ccc(C(=O)CCC(=O)O)c2ccccc12, which Potency is on record?
Answer: inactive

Question: With CCCCCCCCCCCCCCCCCC(=O)OC[C@@H](O)[C@H]1OC[C@H](O)[C@H]1O as the molecule, how does the Potency read?
Answer: inactive

Question: Which Potency does the source give for Cn1cc(NC(=O)c2cc(NC(=O)c3cc(NC=O)cn3C)cn2C)cc1C(=O)NCCC(=N)N here?
Answer: inactive

Question: Which Potency does the source give for CCOC(=O)[C@@H](N)CS here?
Answer: inactive

Question: Which Potency does the source give for CCCCCCCCCCCCCCCCCCCCCC(=O)Nc1ccn([C@@H]2O[C@H](CO)[C@@H](O)[C@@H]2O)c(=O)n1 here?
Answer: inactive

Question: Which Potency does the source give for CC[C@H]1OC(=O)[C@H](C)[C@@H](O[C@H]2C[C@@](C)(OC)[C@@H](O)[C@H](C)O2)[C@H](C)[C@@H](O[C@@H]2O[C@H](C)C[C@H](N(C)C)[C@H]2O)[C@](C)(O)C[C@@H](C)CN(C)[C@H](C)[C@@H](O)[C@]1(C)O here?
Answer: inactive

Question: With C[C@]12CCC(=O)C[C@@H]1CC[C@@H]1[C@@H]2CC[C@]2(C)C=CC[C@@H]12 as the molecule, how does the Potency read?
Answer: inactive

Question: With Oc1cccc(O)c1O as the molecule, how does the Potency read?
Answer: inactive

Question: For Cc1cc(-c2ccc(N=Nc3c(S(=O)(=O)O)cc4cc(S(=O)(=O)O)cc(N)c4c3O)c(C)c2)ccc1N=Nc1c(S(=O)(=O)O)cc2cc(S(=O)(=O)O)cc(N)c2c1O, which Potency is on record?
Answer: 11.2 µM (active)

Question: With C[C@H](NCCc1ccc(O)cc1)[C@H](O)c1ccc(O)cc1 as the molecule, how does the Potency read?
Answer: inactive

Question: Which Potency does the source give for CC(C)(C)CC(C)(C)c1cc(Cc2cc(C(C)(C)CC(C)(C)C)cc(-n3nc4ccccc4n3)c2O)c(O)c(-n2nc3ccccc3n2)c1 here?
Answer: inactive

Question: Which Potency does the source give for OCc1ccccc1 here?
Answer: inactive

Question: With CC(C)C[C@H](NC(=O)[C@@H](Cc1c[nH]c2ccccc12)NC(=O)[C@H](Cc1ccc(O)cc1)NC(=O)[C@H](CO)NC(=O)[C@H](Cc1c[nH]c2ccccc12)NC(=O)[C@H](Cc1cnc[nH]1)NC(=O)[C@@H]1CCC(=O)N1)C(=O)N[C@@H](CCCN=C(N)N)C(=O)N1CCC[C@@H]1C(=O)NCC(N)=O as the molecule, how does the Potency read?
Answer: inactive

Question: With CNC(C)CCC=C(C)C (configuration not stated) as the molecule, how does the Potency read?
Answer: inactive

Question: Which Potency does the source give for C[S+](C)CCC(N)C(=O)O (configuration not stated) here?
Answer: inactive

Question: Which Potency does the source give for C[C@@H]1C[C@H]2[C@@H]3CCC4=CC(=O)C=C[C@]4(C)[C@@]3(F)[C@@H](O)C[C@]2(C)[C@@]1(O)C(=O)COC(=O)c1cccc(S(=O)(=O)O)c1 here?
Answer: inactive

Question: For C[C@]12CC[C@@H]3c4ccc(OC(=O)c5ccccc5)cc4CC[C@H]3[C@@H]1CC[C@@H]2O, which Potency is on record?
Answer: inactive

Question: For CNCC(O)c1ccc(OC(=O)C(C)(C)C)c(OC(=O)C(C)(C)C)c1 (configuration not stated), which Potency is on record?
Answer: inactive

Question: For COc1ccc(C[C@H](C)NC[C@@H](O)c2ccc(O)c(NC=O)c2)cc1, which Potency is on record?
Answer: inactive

Question: For CCCCCCCCCCCC(=O)OC[C@@H](O)C1OC[C@H](O)[C@H]1O (some centres not stated), which Potency is on record?
Answer: inactive

Question: For OCC(O)CO, which Potency is on record?
Answer: inactive

Question: With CC(=O)Nc1ccc(NC(=S)NC(=O)c2ccc(C(C)(C)C)cc2)cc1 as the molecule, how does the Potency read?
Answer: inactive

Question: With CC1CCCCN1CCCOC(=O)c1ccccc1 (configuration not stated) as the molecule, how does the Potency read?
Answer: inactive

Question: For Nc1ncnc2c1ncn2[C@H]1CC[C@@H](CO)O1, which Potency is on record?
Answer: inactive

Question: Which Potency does the source give for Nc1nc(NC2CC2)c2ncn([C@@H]3C=C[C@@H](CO)C3)c2n1 here?
Answer: inactive

Question: With Cc1ccc(S(=O)(=O)O)cc1C as the molecule, how does the Potency read?
Answer: inactive

Question: Which Potency does the source give for COC(=O)CC[C@H](N)C(=O)O here?
Answer: inactive

Question: Which Potency does the source give for CC(=O)NCCCS(=O)(=O)O here?
Answer: inactive

Question: For O=C(O)[C@@H]1C[C@H](CP(=O)(O)O)CCN1, which Potency is on record?
Answer: inactive

Question: Which Potency does the source give for O=C1[O][Bi][O]c2ccccc21 here?
Answer: inactive

Question: With CCCCC(CC)CCC(CC(C)C)OS(=O)(=O)O (configuration not stated) as the molecule, how does the Potency read?
Answer: inactive

Question: Which Potency does the source give for CC(C)(C)c1ccc2c(S(=O)(=O)O)c(C(C)(C)C)ccc2c1 here?
Answer: inactive

Question: With CC(C)CCC[C@@H](C)[C@H]1CC[C@H]2[C@@H]3CC[C@@H]4C[C@H](O)CC[C@]4(C)[C@H]3CC[C@]12C as the molecule, how does the Potency read?
Answer: inactive

Question: Which Potency does the source give for FC(F)(F)C(F)(F)C(F)(F)C(F)(F)C(F)(F)F here?
Answer: inactive

Question: With O=C(O)c1ccc(NC(=O)[C@H](Cc2ccc(O)cc2)NC(=O)c2ccccc2)cc1 as the molecule, how does the Potency read?
Answer: inactive

Question: With Cc1ccc(S(=O)(=O)NCl)cc1 as the molecule, how does the Potency read?
Answer: inactive
